Our source for the inhibition values is ChEMBL document CHEMBL1961873, “Compounds: GSK PKIS; Assays: Nanosyn kinase panel” (2012).

Assay [1] has as its target Sphingosine kinase 1 (Homo sapiens) (UniProt Q9NYA1). The note with it: at 1 µM.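 Note: mean SPHK1 inhibition value reported from the GSK PKIS kinase panel screen.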
Assay [2] deals with T1, Sphingosine kinase 2 (Homo sapiens) (UniProt Q9NRA0).
T1 sequence (whole entry): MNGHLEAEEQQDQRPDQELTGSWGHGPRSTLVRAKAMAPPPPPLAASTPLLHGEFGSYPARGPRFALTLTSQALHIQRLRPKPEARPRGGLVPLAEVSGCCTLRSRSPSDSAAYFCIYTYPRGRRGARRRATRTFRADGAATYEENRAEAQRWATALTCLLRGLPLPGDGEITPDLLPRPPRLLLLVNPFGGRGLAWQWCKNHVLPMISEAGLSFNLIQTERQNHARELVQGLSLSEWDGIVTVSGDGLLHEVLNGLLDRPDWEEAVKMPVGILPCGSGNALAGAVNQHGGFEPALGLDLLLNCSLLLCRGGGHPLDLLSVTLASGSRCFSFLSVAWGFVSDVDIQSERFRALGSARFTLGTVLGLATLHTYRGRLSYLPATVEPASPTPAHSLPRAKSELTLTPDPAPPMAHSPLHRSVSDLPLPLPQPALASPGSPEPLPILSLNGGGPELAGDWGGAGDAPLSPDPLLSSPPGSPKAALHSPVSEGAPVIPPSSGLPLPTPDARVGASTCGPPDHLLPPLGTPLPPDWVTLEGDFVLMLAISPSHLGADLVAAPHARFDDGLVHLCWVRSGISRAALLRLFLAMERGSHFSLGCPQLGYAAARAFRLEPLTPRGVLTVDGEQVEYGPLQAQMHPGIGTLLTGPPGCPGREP
The settings on record: at 0.1 µM.

Assay [3] has as its target T1, Sphingosine kinase 2 (Homo sapiens). The settings on record: at 1 µM.
For assay [4], the target named is Casein kinase II subunit alpha (Homo sapiens) (UniProt P68400). The note with it: at 0.1 µM.
Chain of Casein kinase II subunit alpha (Homo sapiens) (P68400 whole entry, looked up): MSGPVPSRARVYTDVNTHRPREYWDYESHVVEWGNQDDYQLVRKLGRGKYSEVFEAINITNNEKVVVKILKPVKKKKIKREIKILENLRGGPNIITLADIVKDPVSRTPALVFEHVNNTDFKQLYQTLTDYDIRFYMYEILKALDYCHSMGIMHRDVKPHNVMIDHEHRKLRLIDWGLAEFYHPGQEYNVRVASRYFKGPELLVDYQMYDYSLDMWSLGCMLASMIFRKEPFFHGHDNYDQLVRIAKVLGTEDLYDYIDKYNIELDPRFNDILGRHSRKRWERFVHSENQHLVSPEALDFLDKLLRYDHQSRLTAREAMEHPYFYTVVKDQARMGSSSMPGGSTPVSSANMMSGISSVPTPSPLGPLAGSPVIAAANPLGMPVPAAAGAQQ
The target is the same in assay [5]. The note with it: at 1 µM.
Assay [6] has as its target T2, Inhibitor of nuclear factor kappa-B kinase subunit alpha (Homo sapiens) (UniProt O15111).
T2 sequence (whole entry): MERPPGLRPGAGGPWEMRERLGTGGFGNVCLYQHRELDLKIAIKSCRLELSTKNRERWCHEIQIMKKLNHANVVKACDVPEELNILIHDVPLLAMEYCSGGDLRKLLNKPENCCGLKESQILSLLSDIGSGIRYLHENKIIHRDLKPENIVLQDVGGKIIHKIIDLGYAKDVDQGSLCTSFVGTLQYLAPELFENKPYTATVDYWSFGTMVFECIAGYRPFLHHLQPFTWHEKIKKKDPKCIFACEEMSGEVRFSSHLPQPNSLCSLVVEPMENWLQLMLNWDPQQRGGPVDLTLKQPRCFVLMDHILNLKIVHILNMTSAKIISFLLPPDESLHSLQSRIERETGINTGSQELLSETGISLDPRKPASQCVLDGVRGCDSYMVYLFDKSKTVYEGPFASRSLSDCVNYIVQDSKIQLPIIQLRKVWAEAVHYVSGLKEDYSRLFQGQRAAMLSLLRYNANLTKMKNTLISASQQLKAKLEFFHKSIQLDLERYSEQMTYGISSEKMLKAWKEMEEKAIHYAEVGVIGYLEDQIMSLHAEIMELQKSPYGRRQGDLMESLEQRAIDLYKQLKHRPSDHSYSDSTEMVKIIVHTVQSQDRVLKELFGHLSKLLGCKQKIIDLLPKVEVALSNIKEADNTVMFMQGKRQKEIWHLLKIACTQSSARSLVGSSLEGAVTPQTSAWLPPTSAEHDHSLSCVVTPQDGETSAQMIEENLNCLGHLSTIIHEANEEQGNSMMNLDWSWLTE
The settings on record: at 0.1 µM.

In assay [7] the target is T2, Inhibitor of nuclear factor kappa-B kinase subunit alpha (Homo sapiens). The settings on record: at 1 µM.
For assay [8], the target named is T3, Inhibitor of nuclear factor kappa-B kinase subunit beta (Homo sapiens) (UniProt O14920).
T3 sequence (whole entry): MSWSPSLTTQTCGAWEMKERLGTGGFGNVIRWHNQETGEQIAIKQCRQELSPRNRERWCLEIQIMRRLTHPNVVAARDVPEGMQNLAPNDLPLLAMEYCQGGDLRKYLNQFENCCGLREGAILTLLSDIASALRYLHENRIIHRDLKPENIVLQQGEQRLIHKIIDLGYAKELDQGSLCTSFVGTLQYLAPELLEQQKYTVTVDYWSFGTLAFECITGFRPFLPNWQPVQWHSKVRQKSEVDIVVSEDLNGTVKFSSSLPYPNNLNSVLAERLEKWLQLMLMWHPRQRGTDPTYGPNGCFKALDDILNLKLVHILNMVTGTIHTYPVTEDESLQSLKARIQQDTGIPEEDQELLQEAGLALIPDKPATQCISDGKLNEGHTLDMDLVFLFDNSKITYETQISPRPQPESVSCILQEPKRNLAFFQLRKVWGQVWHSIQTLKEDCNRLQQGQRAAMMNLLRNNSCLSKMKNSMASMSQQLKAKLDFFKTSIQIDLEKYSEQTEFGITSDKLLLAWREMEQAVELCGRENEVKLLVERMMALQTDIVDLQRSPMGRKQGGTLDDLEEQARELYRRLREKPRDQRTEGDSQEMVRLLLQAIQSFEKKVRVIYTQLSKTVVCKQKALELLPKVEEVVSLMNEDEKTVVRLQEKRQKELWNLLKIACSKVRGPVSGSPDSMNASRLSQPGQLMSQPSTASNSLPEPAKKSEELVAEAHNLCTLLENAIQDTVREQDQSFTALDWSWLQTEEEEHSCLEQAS
The settings on record: at 0.1 µM.

Assay [9] addresses T3, Inhibitor of nuclear factor kappa-B kinase subunit beta (Homo sapiens). The note with it: at 1 µM.
Assay [10] deals with T4, Inhibitor of nuclear factor kappa-B kinase subunit epsilon (Homo sapiens) (UniProt Q14164).
T4 sequence (whole entry): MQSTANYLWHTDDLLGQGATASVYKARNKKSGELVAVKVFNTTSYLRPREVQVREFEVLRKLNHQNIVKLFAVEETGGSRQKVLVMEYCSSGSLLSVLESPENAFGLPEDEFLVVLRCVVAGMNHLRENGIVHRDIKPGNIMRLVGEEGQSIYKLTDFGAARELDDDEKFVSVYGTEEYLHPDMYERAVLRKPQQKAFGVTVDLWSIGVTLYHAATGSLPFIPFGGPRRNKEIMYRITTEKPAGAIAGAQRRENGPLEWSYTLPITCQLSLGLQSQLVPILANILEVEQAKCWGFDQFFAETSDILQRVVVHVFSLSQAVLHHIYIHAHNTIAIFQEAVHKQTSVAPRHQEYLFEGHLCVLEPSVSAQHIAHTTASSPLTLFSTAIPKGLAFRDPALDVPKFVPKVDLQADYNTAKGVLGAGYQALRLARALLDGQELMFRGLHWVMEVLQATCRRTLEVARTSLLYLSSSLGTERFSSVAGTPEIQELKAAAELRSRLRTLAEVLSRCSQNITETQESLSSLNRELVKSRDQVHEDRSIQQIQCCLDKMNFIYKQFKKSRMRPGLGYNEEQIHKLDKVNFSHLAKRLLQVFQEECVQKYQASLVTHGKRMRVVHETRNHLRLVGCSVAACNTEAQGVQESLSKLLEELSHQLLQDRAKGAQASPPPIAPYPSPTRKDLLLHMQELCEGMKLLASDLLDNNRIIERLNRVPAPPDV
The note with it: at 0.1 µM.

For assay [11], the target named is T4, Inhibitor of nuclear factor kappa-B kinase subunit epsilon (Homo sapiens). The note with it: at 1 µM.
Assay [12] deals with T5, Serine/threonine-protein kinase Nek1 (Homo sapiens) (UniProt Q96PY6).
T5 sequence (whole entry): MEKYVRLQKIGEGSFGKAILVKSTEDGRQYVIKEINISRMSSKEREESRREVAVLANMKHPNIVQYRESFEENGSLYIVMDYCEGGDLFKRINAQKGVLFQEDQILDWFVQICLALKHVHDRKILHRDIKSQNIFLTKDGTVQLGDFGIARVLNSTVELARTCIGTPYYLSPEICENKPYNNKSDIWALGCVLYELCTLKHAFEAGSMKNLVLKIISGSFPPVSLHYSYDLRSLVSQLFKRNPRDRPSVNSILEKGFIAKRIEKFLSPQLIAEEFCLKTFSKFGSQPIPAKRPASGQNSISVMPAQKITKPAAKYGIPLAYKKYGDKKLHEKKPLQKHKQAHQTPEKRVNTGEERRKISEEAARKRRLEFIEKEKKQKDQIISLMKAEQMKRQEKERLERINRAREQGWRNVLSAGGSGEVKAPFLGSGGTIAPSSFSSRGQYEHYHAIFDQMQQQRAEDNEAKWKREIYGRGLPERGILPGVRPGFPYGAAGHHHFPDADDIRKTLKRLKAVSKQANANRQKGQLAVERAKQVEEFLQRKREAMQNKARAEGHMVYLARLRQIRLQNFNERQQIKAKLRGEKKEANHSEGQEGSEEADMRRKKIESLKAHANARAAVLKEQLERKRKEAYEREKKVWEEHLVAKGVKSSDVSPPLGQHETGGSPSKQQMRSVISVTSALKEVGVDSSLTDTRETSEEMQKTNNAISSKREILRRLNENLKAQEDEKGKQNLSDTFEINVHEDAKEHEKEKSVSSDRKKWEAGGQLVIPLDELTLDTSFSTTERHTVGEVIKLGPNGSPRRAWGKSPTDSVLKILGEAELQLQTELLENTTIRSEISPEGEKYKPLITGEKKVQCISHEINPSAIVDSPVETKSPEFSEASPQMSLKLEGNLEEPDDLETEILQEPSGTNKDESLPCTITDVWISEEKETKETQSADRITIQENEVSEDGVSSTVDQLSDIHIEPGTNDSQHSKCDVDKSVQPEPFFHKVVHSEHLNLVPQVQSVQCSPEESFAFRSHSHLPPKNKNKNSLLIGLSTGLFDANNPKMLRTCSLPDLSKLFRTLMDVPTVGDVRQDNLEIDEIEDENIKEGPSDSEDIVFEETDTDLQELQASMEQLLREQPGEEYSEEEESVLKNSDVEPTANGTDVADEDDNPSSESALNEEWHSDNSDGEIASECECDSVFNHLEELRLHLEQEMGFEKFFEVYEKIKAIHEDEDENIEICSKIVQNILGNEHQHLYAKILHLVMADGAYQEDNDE
The settings on record: at 0.1 µM.

The target in assay [13] is T5, Serine/threonine-protein kinase Nek1 (Homo sapiens). The note with it: at 1 µM.
Assay [14] concerns the target T6, Serine/threonine-protein kinase Nek2 (Homo sapiens) (UniProt P51955).
T6 sequence (whole entry): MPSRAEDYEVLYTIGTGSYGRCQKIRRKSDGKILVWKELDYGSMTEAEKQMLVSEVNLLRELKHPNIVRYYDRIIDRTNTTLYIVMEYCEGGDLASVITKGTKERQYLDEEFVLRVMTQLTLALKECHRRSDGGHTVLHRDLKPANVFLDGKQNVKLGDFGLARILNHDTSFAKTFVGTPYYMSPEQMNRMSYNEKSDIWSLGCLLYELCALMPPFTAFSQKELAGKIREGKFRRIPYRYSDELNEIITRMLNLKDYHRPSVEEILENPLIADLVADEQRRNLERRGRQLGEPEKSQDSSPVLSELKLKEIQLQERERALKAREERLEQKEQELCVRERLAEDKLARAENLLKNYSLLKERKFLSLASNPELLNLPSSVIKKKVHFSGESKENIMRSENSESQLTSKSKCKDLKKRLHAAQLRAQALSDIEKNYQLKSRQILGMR
The note with it: at 0.1 µM.

Assay [15] addresses T6, Serine/threonine-protein kinase Nek2 (Homo sapiens). The settings on record: at 1 µM.
In assay [16] the target is Serine/threonine-protein kinase Nek6 (Homo sapiens) (UniProt Q9HC98). The note with it: at 0.1 µM.
Chain of Serine/threonine-protein kinase Nek6 (Homo sapiens) (Q9HC98 whole entry): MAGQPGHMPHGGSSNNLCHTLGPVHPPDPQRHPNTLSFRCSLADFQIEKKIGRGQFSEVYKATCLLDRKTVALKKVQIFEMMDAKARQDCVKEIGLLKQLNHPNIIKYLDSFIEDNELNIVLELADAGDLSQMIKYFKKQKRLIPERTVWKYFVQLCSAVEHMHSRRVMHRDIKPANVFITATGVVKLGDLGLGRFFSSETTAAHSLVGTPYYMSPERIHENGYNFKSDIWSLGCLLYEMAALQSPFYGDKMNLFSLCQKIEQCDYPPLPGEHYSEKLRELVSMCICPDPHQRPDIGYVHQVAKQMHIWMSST
Assay [17] shares this target. The settings on record: at 1 µM.
Assay [18] deals with Serine/threonine-protein kinase Nek7 (Homo sapiens) (UniProt Q8TDX7). The settings on record: at 0.1 µM.
Chain of Serine/threonine-protein kinase Nek7 (Homo sapiens) (Q8TDX7 whole entry, looked up): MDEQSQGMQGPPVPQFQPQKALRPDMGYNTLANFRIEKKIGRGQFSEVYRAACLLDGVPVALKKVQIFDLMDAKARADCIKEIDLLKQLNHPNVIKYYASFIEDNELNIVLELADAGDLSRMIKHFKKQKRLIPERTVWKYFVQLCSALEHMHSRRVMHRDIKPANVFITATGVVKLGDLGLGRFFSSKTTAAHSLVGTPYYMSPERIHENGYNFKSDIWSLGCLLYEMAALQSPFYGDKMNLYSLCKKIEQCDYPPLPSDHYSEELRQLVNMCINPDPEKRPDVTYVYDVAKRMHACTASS
Assay [19] has the same target. The note with it: at 1 µM.
The target in assay [20] is T7, Serine/threonine-protein kinase Nek9 (Homo sapiens) (UniProt Q8TD19).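 Note: reported value is the mean percent inhibition of NEK9.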
T7 sequence (whole entry): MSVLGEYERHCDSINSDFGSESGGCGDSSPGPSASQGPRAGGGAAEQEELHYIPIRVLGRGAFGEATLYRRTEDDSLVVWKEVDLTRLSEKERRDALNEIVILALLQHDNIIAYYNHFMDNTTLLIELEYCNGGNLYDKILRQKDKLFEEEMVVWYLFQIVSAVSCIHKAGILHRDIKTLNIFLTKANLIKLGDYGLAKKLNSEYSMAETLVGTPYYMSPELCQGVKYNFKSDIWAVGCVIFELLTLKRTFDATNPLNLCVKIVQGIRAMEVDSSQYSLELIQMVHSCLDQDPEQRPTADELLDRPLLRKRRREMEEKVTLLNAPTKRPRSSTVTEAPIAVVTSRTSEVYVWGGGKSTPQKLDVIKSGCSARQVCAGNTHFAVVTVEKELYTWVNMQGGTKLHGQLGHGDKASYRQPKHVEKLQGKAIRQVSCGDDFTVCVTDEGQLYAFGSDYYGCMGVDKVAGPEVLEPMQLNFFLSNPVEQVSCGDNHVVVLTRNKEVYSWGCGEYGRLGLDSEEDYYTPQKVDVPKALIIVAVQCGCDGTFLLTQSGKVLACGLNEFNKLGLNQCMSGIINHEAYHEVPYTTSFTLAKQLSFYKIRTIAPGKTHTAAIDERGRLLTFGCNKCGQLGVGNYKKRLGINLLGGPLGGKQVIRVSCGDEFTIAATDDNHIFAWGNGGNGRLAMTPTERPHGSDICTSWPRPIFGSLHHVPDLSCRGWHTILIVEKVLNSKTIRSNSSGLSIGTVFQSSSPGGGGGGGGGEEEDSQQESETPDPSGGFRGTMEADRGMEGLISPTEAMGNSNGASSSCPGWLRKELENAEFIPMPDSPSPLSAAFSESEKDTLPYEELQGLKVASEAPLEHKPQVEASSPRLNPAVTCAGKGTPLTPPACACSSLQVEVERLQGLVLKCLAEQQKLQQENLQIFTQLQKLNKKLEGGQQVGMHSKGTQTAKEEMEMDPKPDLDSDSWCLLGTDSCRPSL
The note with it: at 0.1 µM.

A word on the inhibition: it is the change of the read-out against control, counted positive when it falls.

Chain of Sphingosine kinase 1 (Homo sapiens) (Q9NYA1 whole entry): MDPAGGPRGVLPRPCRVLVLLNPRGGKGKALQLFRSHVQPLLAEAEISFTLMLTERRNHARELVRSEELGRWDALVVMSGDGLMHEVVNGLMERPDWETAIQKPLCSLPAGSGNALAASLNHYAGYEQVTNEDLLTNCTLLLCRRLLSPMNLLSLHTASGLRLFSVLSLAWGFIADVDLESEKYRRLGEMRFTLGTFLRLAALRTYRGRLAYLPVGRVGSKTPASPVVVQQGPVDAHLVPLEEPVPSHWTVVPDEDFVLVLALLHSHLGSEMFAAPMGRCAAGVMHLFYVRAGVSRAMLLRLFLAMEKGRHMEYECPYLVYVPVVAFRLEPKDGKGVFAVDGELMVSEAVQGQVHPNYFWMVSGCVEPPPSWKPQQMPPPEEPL

Turning to `Cc1cc(O)cc(C)c1/C=C/c1cncc(C(=O)OC(C)(C)C)c1`, the inhibition in [1] is -1.82%; in assay [2], 0.51%; in assay [3] it was 0%; in assay [4], 4.48%; in assay [5], 7.86%; in assay [6], 2.35%. Also, the inhibition in assay [7] was 1.81%; in [8], 2.36%; in [9], 2.32%; in [10] it was 4.19%; in assay [11], 91.7%; in [12] it was 2.47%. Besides, the inhibition is 4.15% in assay [13]; 3.29% in assay [14]; 2.53% in assay [15]; 1.87% in [16]; 2.59% in assay [17]; -2.32% in [18]. The inhibition in [19] worked out at 3.53%; in [20], 8.55%.
